Measurements taken from PubChem BioAssay AID1259422 (The Scripps Research Institute Molecular Screening Center, 2018).
Values joined by “and” are separate entries in the source; they are usually repeats but may differ in a detail not shown here. Identical values can stand only once. The whole screen tested about 640,000 compounds, of which about 9,300 (1.5%) were called active. Rule as the data show it: active = inhibition above about 32%; inactive = the rest. Many of the other results were omitted from the sample, so actives are more common in it than they were.

Assay: TEAD-YAP interaction inhibition, primary screen, TEAD-YAP interaction inhibitor project, luminescence, HEK-TIYL cells (AID 1259422);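 also: 0% = median of test compound wells and 100% = reference inhibitor wells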
Details: TEAD-Gal4/YAP UAS-luciferase luminescence, at 9.12 µM, stronger effect = higher value

SMILES	inhibition
CCOc1ccccc1C(=O)NCc1ccc2c(c1)cc(C)n2C	51.1% (active)
Cc1cc(C)c(OCC(O)Cn2c(C)nc3ccccc32)c(C)c1 (stereo not drawn)	35.1% (active)
Cc1cc(OCc2nc(SCC(=O)N(C)C)n[nH]2)ccc1Cl	-1.92% (inactive)
COc1ccc(-c2cc(C(=O)NC3CCCC(C)C3C)c3ccccc3n2)cc1 (stereo not drawn)	1.88% (inactive)
CCOc1ccc(S(=O)(=O)Nc2cc(C)cc(C)c2)cc1	-1.15% (inactive)
Cc1ccc(N2CCN(c3ncnc4c3cnn4-c3ccccc3)CC2C)cc1 (stereo not drawn)	9.96% (inactive)
CCOc1ccccc1CN1CCOc2ccc(C(O)c3cccnc3)cc2C1 (stereo not drawn)	5.37% (inactive)
O=C(CN1C(=O)COc2ccc(Cl)cc21)Nc1ccccc1F	3.36% (inactive)
O=C(COc1coc(CN2CCN(c3ccccc3F)CC2)cc1=O)N1CCCCCC1	-0.51% (inactive)
Cc1nc(NC(=O)CSc2nnc(-c3ccccc3)n2C)sc1C	9.15% (inactive)
COc1ccc2occ(C(=O)c3ccc(N=C(C)N(C)C)cc3)c2c1	-23.4% (inactive)
O=C(NC1(c2ccc3c(c2)OCO3)CCCC1)c1cscn1	5.97% (inactive)
Cc1ccc2nc3nc4c(C)cccc4c(N)c3cc2c1	43.1% (active)
S=c1[nH]nc(N2CCOCC2)n1Cc1ccccc1	2.61% (inactive)
O=C1C(Nc2ccc(F)c(F)c2)=C(N2CCCC2)C(=O)c2ccccc21	-1.87% (inactive)
O=C(O)c1ccc(NS(=O)(=O)c2cccc(C(F)(F)F)c2)cc1	0.38% (inactive)
CCn1cc(CN[C@H]2C[C@H]3C(=O)N[C@@H](Cc4ccc(O)cc4)C(=O)N3C2)c(C)n1	9.24% (inactive)
O=C1N[C@H](Cc2ccc(O)cc2)C(=O)N2CCN(C(=O)Oc3ccc(Cl)cc3)C[C@H]12	-0.03% (inactive)
Cc1ccc(N2C(=O)Cc3c2nc(N)c2c(N)nc(N4CCCCC4)c(C#N)c32)cc1C	18.1% (inactive)
Cc1ncc(-c2ccncn2)c(-c2ccc(C(F)(F)F)nc2)n1	6.09% (inactive)
CC1=C(C(=O)Nc2nc3ccccc3s2)C(c2ccsc2)C2=C(CCCC2=O)N1 (stereo not drawn)	12.1% (inactive)
Cc1cc(C(=O)Nc2ccccc2C(F)(F)F)ccc1[N+](=O)[O-]	-8.76% (inactive)

SMILES	inhibition
COc1ccc(NC(=O)Cc2c[nH]c3ccccc23)cc1Cl	4.42% (inactive)
CNC(=O)c1cc(F)ccc1Nc1cc(Nc2ccc3c(c2)CCC(=O)N3)ncc1C(F)(F)F	78.9% (active)
Cc1cc(N2CCCC2)nc2ccc(NC(=S)NCC3CCCO3)cc12 (stereo not drawn)	-6.91% (inactive)
O=C(CSCC(=O)Nc1ccc2ccccc2c1)NCC1CCCO1 (stereo not drawn)	-13.5% (inactive)
CN1C(N)=NC(=O)/C1=C\c1ccc2c(c1)OCO2	-15% (inactive)
Cc1c(C(=O)NCC2CCCO2)sc2ncn(Cc3ccccc3F)c(=O)c12 (stereo not drawn)	2.38% (inactive)
C[C@H]1O[C@@H](O[C@H]2[C@@H](O)C[C@H](O[C@H]3[C@@H](O)C[C@H](O[C@H]4CC[C@]5(C)C6C[C@@H](O)[C@]7(C)[C@@H](C8=CC(=O)OC8)CC[C@]7(O)C6CC[C@@H]5C4)O[C@@H]3C)O[C@@H]2C)C[C@H](O)[C@@H]1O (stereo partly drawn)	99.7% (active) and 101% (active)
Cc1nn(C)c(C)c1NC(=O)c1c([N+](=O)[O-])cnn1C	4.42% (inactive)
COc1cc(NC(=O)c2ccccc2)c(C(=O)O)cc1OC	7.96% (inactive)
Cn1nnnc1-c1ccc(Nc2nccc(-c3ccc(N4CCC(O)CC4)c(C#N)c3)n2)cc1	37.5% (active)
Cc1ccc2nc(-c3ccc(Br)cc3)cn2c1	75.2% (active)
CCOc1ccc(C(C)NC(=O)Cc2ccccc2)cc1 (stereo not drawn)	13.1% (inactive)
COc1ccc(NC(=S)NNS(=O)(=O)c2ccc(NC(C)=O)cc2)cc1	43.9% (active)
CCOC(=O)c1c(NC(=O)c2cccc(C)c2)sc2c1CCC2	1.21% (inactive)
Nc1c(C(=O)c2ccc(Br)cc2)sc2nc3c(cc12)CCCC3	-11.1% (inactive)
CN(C(=S)Nc1ccc(Cl)cc1)c1c(N)n(Cc2ccccc2)c(=O)[nH]c1=O	-0.81% (inactive)
COc1ccc(N2CC(O)=C(c3nc4ccccc4c(=O)[nH]3)C2=N)cc1	0.42% (inactive)
Cc1cnc(Nc2ccncc2)nc1Nc1ccc(Oc2ccccc2)cc1	45.7% (active)
COc1cccc2c(=O)n(CC(=O)NCc3ccccc3)ccc12	38.8% (active)
CCCCNC(=O)NNC(=O)CSc1nc2ccccc2s1	9.84% (inactive)
Cc1ccc(Nc2c(Cc3ccccc3)c(C)c(C#N)c3nc4ccccc4n23)cc1	-19.3% (inactive)
Cc1ccc2cc(CN(CCCO)S(=O)(=O)c3ccccc3[N+](=O)[O-])c(=O)[nH]c2c1	-39.4% (inactive)

SMILES	inhibition
Cc1ccc2nc(-c3ccc(NC(=O)CCl)cc3)sc2c1	32% (active)
O=C(Nc1ccccn1)c1cc2c(s1)CCCC2	93.2% (active)
COc1ccccc1N1CCN(/N=C(\C)c2cccs2)CC1	-19.5% (inactive)
Cc1c(Cl)cccc1N1C(=O)c2ccc(Oc3ccc(Nc4ncnc5ccccc45)cc3)cc2C1=O	2.53% (inactive)
COc1ccc([N+](=O)[O-])cc1NC(=O)c1cnc(N2CCN(c3ncccn3)CC2)c2ccccc12	36.3% (active)
CCOC(=O)CC(=O)CSc1ccc2nnc(-c3ccc(Cl)cc3)n2n1	1.1% (inactive)
O=C(NCCc1ccsc1)Nc1ccccc1F	-29.3% (inactive)
N#CC1=C(N)Oc2n[nH]c(-c3ccc(Cl)cc3)c2C1c1ccc2c(c1)OCO2 (stereo not drawn)	12.5% (inactive)
CN(C)c1cc(F)cc(-c2ccnc(Nc3ccc(-n4cnc(N5CCOCC5)n4)cc3)n2)c1	-6.66% (inactive)
CCOC(=O)C1=C(C)NC(C)=C(C(=O)OCC)C1c1ccc(C2C(C(=O)OCC)=C(C)NC(C)=C2C(=O)OCC)cc1	8.31% (inactive)
COc1ccc(-c2nc(NCc3ccccc3)c3ncn(Cc4ccc(C(F)(F)F)cc4)c3n2)cc1	5.78% (inactive)
COc1cc(/C=N/NC(=O)c2cccs2)cc(OC)c1OC	-55.4% (inactive)
COc1ccccc1NC(=O)c1oc2cccnc2c1NC(=O)c1ccc(Cl)cc1	-6.82% (inactive)
CC1=NN(c2ccccc2)C(=O)C1N=Nc1c(C)n[nH]c1C (stereo not drawn)	38.6% (active)
COc1ccc(/C=C2/C(=N)N3C(=NC2=O)SN=C3S(=O)(=O)C(C)C)cc1OC	-1.31% (inactive)
CCOc1ccc(NS(=O)(=O)c2ccc(Cl)cc2)cc1	3.58% (inactive)
COc1ccc(CNC(=O)CC(C)C)cc1	-2.6% (inactive)
COc1ccc(C(C)=O)c(OC(=O)Cc2cc(OC)c(OC)c(OC)c2)c1	12.9% (inactive)
COC(=O)C1=C(C)N(C)C(=O)/C1=C\c1cc(C)n(-c2ccc(Br)cc2)c1C	-6.34% (inactive)
CCC(CC)NS(=O)(=O)c1ccccc1[N+](=O)[O-]	12.2% (inactive)
COc1ccc2cc(C#N)c(SC)nc2c1	33.8% (active)
Cc1cc(NCc2ccccc2)nc(-n2nc(C)cc2C)n1	65.4% (active)

SMILES	inhibition
O=C(NC(=O)c1cccc(F)c1)OC1CCS(=O)(=O)C1 (stereo not drawn)	-5.15% (inactive)
C=CCN(C)C(=O)c1c(C)nc2ccccn12	-6.06% (inactive)
Cc1ccc(-c2nc3ccccc3s2)cc1NC(=O)c1sc2ccccc2c1Cl	-13.1% (inactive)
Cc1cccc(N(CC(=O)Nc2ccc(-c3nc4ccc(C)cc4s3)cc2)S(C)(=O)=O)c1	8.01% (inactive)
c1ccc(-c2noc(-c3cccs3)n2)nc1	33.7% (active)
O=C(Cc1cc(=O)[nH]c(=O)[nH]1)NCCCc1ccccc1	-5.86% (inactive)
CCCC(=O)Nc1ccccc1NC(=O)Cc1ccccc1	-1.49% (inactive)
Ic1ccc2ncnc(NCc3ccco3)c2c1	15.7% (inactive)
COc1ccccc1Nc1nc(-c2ccc(Cl)cc2)cs1	-12% (inactive)
COC(=O)c1ccc(C)c(NC(=O)Nc2cccc(Cl)c2)c1	7.6% (inactive)
O=C(Nc1ccccc1)c1ccc(CSc2ccc(Cl)cc2)cc1	1.08% (inactive)
Cc1c(Cl)cccc1N1C(=O)C2C3CCC(C3)C2C1=O (stereo not drawn)	3.02% (inactive)
CC(=O)N(Cc1cccnc1)Cc1cc2cc(C)c(C)cc2nc1Cl	6.62% (inactive)
CCCNc1cc(-c2cccc(N)c2)ncn1	-10.6% (inactive)
COc1ccccc1-n1nnc(C(=O)N2CCCCC2)c1N	-0.58% (inactive)
CN1CCN(c2ccc(-c3cc(Nc4ccc(N5CCOCC5)cc4)nc(N)n3)cc2)CC1	64.9% (active)
COc1ccc(/C=C2\SC(=O)N(Cc3ccc(C(=O)O)cc3)C2=O)cc1	1.76% (inactive)
CCN(CC)CCNC(=O)c1c(CSc2ccccc2)n(C)c2cc(Br)c(OC)cc12	6.43% (inactive)
CCN1C(=O)/C(=C/c2ccc(OCC(=O)O)cc2)SC1=S	-16.2% (inactive)
CCOc1ccc(/C(O)=C2/C(=O)C(=O)N(CCN(CC)CC)C2c2ccc(F)cc2)cc1C (stereo not drawn)	-0.51% (inactive)
CC(=O)Nc1ccc(Nc2cc(C)nc(-n3nc(C)cc3C)n2)cc1	36% (active)
CNC(=O)c1ccccc1Nc1cc(NC(=O)C(F)(F)c2ccccc2)ncc1C(F)(F)F	41.9% (active)
